Values of other authors, collected in PubChem BioAssay AID977611.
Hit rate of the full screen: of about 3,900 compounds, about 3,900 (100%) were called active. No cut-off is given here; in the data, nearly all actives have Kd up to about 4200 µM. So high a share suggests a set chosen from earlier hits. Some of the results follow. Where a SMILES comes first, the peptide text is derived from it. Non-standard residues stand in square brackets, D forms with d. Residues, ends and D or L forms follow the SMILES beside them. Peptide text beside a SMILES is read from it. [ ]: non-standard residue; d: D form. Orn(CH(NH2)2) = NC(N)NCCC[C@H](N)C(=O)O

Assay: PubChem AID 977611
Settings: PDB protein-ligand complexes, literature Kd

Compound: H-QLAWFDTDL-OH
- Kd (protein: Tax-interacting protein-1 (TIP-1), PDB entry 3diw): 0.19 µM (active)

Compound: H-NFTLKFWDIF-OH
- Kd (protein: Chaperone surA(P2), PDB entry 2pv3): 5.57 µM (active)

Compound: CC[C@H](C)[C@H](NC(=O)[C@H](CC(=O)O)NC(=O)[C@H](Cc1c[nH]c2ccccc12)NC(=O)[C@H](Cc1ccccc1)NC(=O)[C@H](CCCCN)NC(=O)[C@H](CC(C)C)NC(=O)[C@@H](NC(=O)[C@H](Cc1ccccc1)NC(=O)[C@@H](N)CC(N)=O)[C@@H](C)O)C(=O)N[C@@H](Cc1ccccc1)C(=O)N[C@@H](CCCNC(N)N)C(=O)N[C@@H](CCCCN)C(=O)O (H-NFTLKFWDIF[Orn(CH(NH2)2)]K-OH)
- Kd (protein: Chaperone surA-P1, PDB entry 2pv2): 1.23 µM (active)

Compound: NCc1cccc(-n2cccn2)c1
- Kd (protein: CATIONIC TRYPSIN, PDB entry 4abe): 400 µM (active)

Compound: NCc1cccc(-n2cccc2)c1
- Kd (protein: CATIONIC TRYPSIN, PDB entry 4abd): 40 µM (active)

Compound: NCc1cccc(N2CCCC2)c1
- Kd (protein: CATIONIC TRYPSIN, PDB entry 4abh): 71 µM (active)

Compound: NCc1ccccc1-n1cccn1
- Kd (protein: INTEGRASE, PDB entry 4ahv): 15000 µM (active)

Compound: O[P+](O)(O)O[C@@H]1C(OCc2ccccc2)[C@H](O[P+](O)(O)O)[C@@H](O[P+](O)(O)O)C(OCc2ccccc2)[C@H]1O[P+](O)(O)O (stereo not given in full)
- Kd (protein: Inositol hexakisphosphate and diphosphoinositol-pentakisphosphate kinase 2 PPIP5K2, PDB entry 4nzo): 0.17 µM (active)

Compound: C[C@@H]1O[C@@H](O)[C@H](O)[C@H](O)[C@H]1O
- Kd (protein: Putative rhamnosidase, PDB entry 3w5n): 135 µM (active)

Compound: C[C@H]1O[C@H](O)[C@@H](O)[C@@H](O)[C@@H]1O
- Kd (protein: Pyocin L1, PDB entry 4led): 5000 µM (active)

Compound: O=S(=O)(Nc1nc2ccc(Cl)cc2s1)c1cc2ccccc2s1
- Kd (protein: 3-phosphoinositide-dependent protein kinase 1 PDK1, PDB entry 4rqv): 9 µM (active)

Compound: H-DLLDSLGF-OH
- Kd (protein: Chemotaxis protein cheY, PDB entry 2pmc): 64.7 µM (active)

Compound: H-DEEGGGEEDQDFDLSQLH-OH
- Kd (protein: p120 catenin isoform 4A delta 1 (deletion, residues 613-643), PDB entry 3l6x): 40 µM (active)

Compound: H-SFGDGFADF-OH
- Kd (protein: AP-2 complex subunit ?-2, PDB entry 2iv9): 46 µM (active)

Compound: CC(C)C[C@H](NC(=O)[C@@H](N)CC(=O)O)C(=O)N[C@@H](Cc1ccccc1)C(=O)O (H-Asp-Leu-Phe-OH)
- Kd (protein: DNA polymerase III subunit beta, PDB entry 4k3m): 281 µM (active)

Compound: H-SGFSF-OH
- Kd (protein: Ras GTPase-activating protein-binding protein 1, PDB entry 4fcm): 115 µM (active)

Compound: H-LAPPKPPLPE-OH
- Kd (protein: The second SH3 domain from CAP/Ponsin, SH3b, PDB entry 4ln2): 248 µM (active)

Compound: CC(C)C[C@H](NC(=O)[C@@H]1CCCN1C(=O)[C@@H]1CCCN1C(=O)[C@H](CC(C)C)NC(=O)[C@@H]1CCCN1C(=O)[C@H](CCCNC(N)N)NC(=O)[C@@H](N)CCCCN)C(=O)N1CCC[C@H]1C(=O)N[C@@H](CO)C(=O)O (H-K[Orn(CH(NH2)2)]PLPPLPS-OH)
- Kd (protein: phosphatidylinositol 3-kinase (PI3K) SH3 domain, PDB entry 3i5r): 40 µM (active)

Compound: H-APPPRPPPPE-OH
- Kd (protein: The first SH3 domain from CAP/Ponsin, SH3a, PDB entry 4lnp): 214 µM (active)

Compound: CC(C)CCCCCCC(=O)N[C@H]1[C@H](Oc2c3cc4cc2Oc2ccc(cc2Cl)C[C@H]2NC(=O)[C@H](N)c5ccc(O)c(c5)Oc5cc(O)cc(c5)[C@H](NC2=O)C(=O)N[C@H]4C(=O)N[C@H]2C(=O)N[C@H](C(=O)N[C@H](C(=O)O)c4cc(O)cc(O)c4-c4cc2ccc4O)[C@H](O)c2ccc(cc2)O3)O[C@H](CO)[C@@H](O)[C@@H]1O
- Kd (protein: Maltose-binding periplasmic protein, C-terminal fused by Cys-Lys-D-Ala-D-Ala, PDB entry 3vfj): 0.091 µM (active)
